Assay results published in PubChem BioAssay (EPA / NIEHS).
Results filed as inconclusive are left out. Calls of active or inactive are those of the source. Rule for the calls, unless noted: active = hit-call score of the fitted dose curve at least 0.9, where 1 is the maximum; inactive = score below 0.9.

Experiments:
[1] = ATG_CMV_CIS: Attagene CIS-FACTORIAL HepG2 Assay for human CMV (Internal Marker) (AID 2282928); details: HepG2 CMV promoter reporter, transcription factor profiling; actives raise or lower the signal;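 note: endpoint acts as a background internal control marker rather than a target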
Method in brief: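 24 h chemical treatment, HepG2 with transient multi-reporter transfection; RNA → oligo(dT) RT → PCR → 6-FAM extension → HpaI digest → CE fluorescence. Bidirectional fit, DMSO negative control.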

[2] = ATG_DR4_LXR_CIS: Attagene CIS-FACTORIAL HepG2 Assay for human Liver X Receptor (LXR), DR4 submotif (AID 2282929); details: HepG2 Attagene DR4 cis-reporter, mRNA transcription; actives raise or lower the signal
Method in brief: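 Measures endogenous transcription factor activity via a DR4-driven reporter transcript in human HepG2 cells. Compounds incubated 24 h; mRNA quantified by RT-PCR and capillary electrophoresis, analysed as gain or loss of signal versus DMSO.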

[3] = molecular target: Transcription factor E2F1 (Homo sapiens) (UniProt Q01094); experiment: ATG_E2F_CIS: Attagene CIS-FACTORIAL HepG2 Assay for human E2F Transcription Factor 1 (AID 2282935); details: HepG2 Attagene cis-reporter, E2F reporter RNA transcripts; actives raise or lower the signal
Method in brief: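 In this cis-factorial format, endogenous factor activity drives transfected reporters in HepG2; transcripts collected at 24 h are quantified by fluorescence after RT-PCR and capillary separation.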

[4] = ATG_M_19_CIS: Attagene CIS-FACTORIAL HepG2 Assay for M19 Transcription Factor (Internal Marker) (AID 2282939); details: HepG2 Attagene CIS-FACTORIAL M19 internal marker reporter; actives raise or lower the signal
Method in brief: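 Chemical-treated HepG2 (24 h) with MRTU constructs; reporter transcripts detected by fluorescent RT-PCR fragment analysis on capillary electrophoresis. Internal background marker, DMSO as baseline.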

[5] = molecular target: Hepatocyte nuclear factor 3-beta (Homo sapiens) (UniProt Q9Y261); experiment: ATG_FoxA2_CIS: Attagene CIS-FACTORIAL HepG2 Assay for human Forkhead box A2 (FOXA2) (AID 2282942); details: HepG2 cis-reporter transcription factor activity, 24 h; actives raise or lower the signal
Method in brief: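 In transiently transfected human HepG2 cells, promoter-driven reporter mRNA levels after 24 h chemical exposure are determined via RT-PCR with capillary electrophoresis. DMSO serves as baseline for bidirectional fitting.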

[6] = molecular target: Hypoxia-inducible factor 1-alpha (Homo sapiens) (UniProt Q16665); experiment: ATG_HIF1a_CIS: Attagene CIS-FACTORIAL HepG2 Assay for human Hypoxia Inducible Factor 1 (HIF1A) (AID 2282951); details: HepG2 Attagene cis-factorial HIF1a reporter transcription; actives raise or lower the signal
Method in brief: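 In this multiplexed cell assay, HepG2 cells bearing transfected cis reporters are dosed for 24 h and reporter mRNA is read by RT-PCR plus capillary electrophoresis; signal increases and decreases are both scored against DMSO.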

[7] = molecular target: Hepatocyte nuclear factor 6 (Homo sapiens) (UniProt Q9UBC0); experiment: ATG_HNF6_CIS: Attagene CIS-FACTORIAL HepG2 Assay for human Hepatocyte Nuclear Factor 6 (HNF6) (AID 2282952); details: HepG2 Attagene cis-factorial HNF6 reporter transcription; actives raise or lower the signal
Method in brief: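 Endogenous transcription factor activity in human HepG2 liver cells was captured through cis-regulated reporter constructs. After 24 h treatment, reporter mRNA was measured by RT-PCR with capillary electrophoresis, and activity was fitted in both directions relative to DMSO.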

[8] = molecular target: Heat shock factor protein 1 (Homo sapiens) (UniProt Q00613); experiment: ATG_HSE_CIS: Attagene CIS-FACTORIAL HepG2 Assay for human Heat Shock Transcription Factor 1 (HSE) (AID 2282953); details: HepG2 HSE cis-reporter, Attagene RNA transcription; actives raise or lower the signal
Method in brief: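 Liver-derived HepG2 cells carry transiently introduced multiple reporter units governed by cis promoters. Reporter RNA measured 24 h post-dose through reverse transcription, PCR amplification, fluorescent labelling and capillary electrophoresis, normalised to DMSO.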

[9] = ATG_RORE_CIS: Attagene CIS-FACTORIAL HepG2 Assay for human RAR-related Orphan Receptor Element (RORE) (AID 2282959); details: HepG2 Attagene cis-factorial RORE reporter, mRNA; actives raise or lower the signal
Method in brief: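 Fluorescence intensity of reporter-specific cDNA fragments, separated by capillary electrophoresis, gives the signal. Source: HepG2 liver cells transiently transfected with cis-element reporters and exposed 24 h; DMSO-normalized bidirectional fit.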

[10] = ATG_TA_CIS: Attagene CIS-FACTORIAL HepG2 Assay for human TA Basal Promoter (AID 2282964); details: HepG2 Attagene CIS-factorial TA basal promoter reporter; actives raise or lower the signal
Method in brief: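 Background internal-marker endpoint from a 52-component HepG2 cis-reporter panel. Cells treated 24 h; reporter transcripts quantified via RT-PCR and CE fluorescence against DMSO baseline.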

[11] = ATG_TGFb_CIS: Attagene CIS-FACTORIAL HepG2 Assay for human Transforming Growth Factor (TGF) (AID 2282967); details: HepG2 Attagene CIS TGFb reporter, mRNA transcription; actives raise or lower the signal
Method in brief: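 Liver HepG2 line, cis-factorial reporter panel, 24 h dosing. Quantitation: RT-PCR products labeled with 6-FAM, cut with HpaI, resolved by capillary electrophoresis; DMSO-referenced bidirectional analysis.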

[12] = ATG_M_06_TRANS: Attagene TRANS-FACTORIAL HepG2 Assay for M06 Transcription Factor (Internal Marker) (AID 2282983; active = hit-call score of the fitted dose curve at least 0.9, where 1 is the maximum); details: HepG2 Attagene TRANS M06 internal marker reporter
Method in brief: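 Human liver HepG2 cells bearing transiently transfected chimeric NR-GAL4 reporter units were treated with chemicals for 24 h. Total RNA was reverse-transcribed, reporter sequences amplified and labelled, then quantified by capillary electrophoresis. Activity was fitted upward relative to DMSO.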

[13] = ATG_NFI_CIS: Attagene CIS-FACTORIAL HepG2 Assay for human Nuclear Factor I (NFI) (AID 2282989); details: HepG2 cis-regulatory reporter, NFI response element transcription; actives raise or lower the signal
Method in brief: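 Transfected HepG2 liver cells, exposed 24 h, supplied total RNA for oligo(dT) reverse transcription and reporter-specific PCR. Labelled, HpaI-cut fragments were sized by capillary electrophoresis; DMSO set the baseline for bidirectional fitting.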

[14] = molecular target: Myc proto-oncogene protein (Homo sapiens) (UniProt P01106); experiment: ATG_Myc_CIS: Attagene CIS-FACTORIAL HepG2 Assay for human Myelocytomatosis (Myc) Proto-Oncogene Transcription Factor (AID 2282990); details: HepG2, Attagene cis-reporter transcription factor activity; actives raise or lower the signal
Method in brief: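 DMSO-normalised, bidirectionally fitted reporter mRNA signal. HepG2 cells transfected with cis reporter constructs, treated 24 h; transcripts detected by RT-PCR, 6-FAM primer extension and CE.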

[15] = ATG_NRF2_ARE_CIS: Attagene CIS-FACTORIAL HepG2 Assay for human Nuclear Factor Erythroid 2 Related Factor 2 (NFR2) response to Antioxidant Response Elements (ARE) (AID 2282992); details: HepG2 Attagene ARE/NRF2 reporter, transcription factor activity; actives raise or lower the signal;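 for AC50: reporter mRNA level measured by RT-PCR and capillary electrophoresis fluorescence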
Method in brief: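 Endogenous transcription factor activity in human liver HepG2 cells is tracked via a cis-element-driven reporter within a multiplexed set. mRNA induction is read by RT-PCR and capillary electrophoresis after 24 h, with DMSO as baseline.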

[16] = molecular target: Cellular tumor antigen p53 (Homo sapiens) (UniProt P04637); experiment: ATG_p53_CIS: Attagene CIS-FACTORIAL HepG2 Assay for human p53 Transcription Factor (AID 2282994); details: HepG2 p53 cis-element reporter, Attagene mRNA; actives raise or lower the signal
Method in brief: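 Steps: transfect HepG2 with multiplexed cis reporter constructs; dose chemicals 24 h; extract RNA, reverse-transcribe, PCR-amplify reporter sequences; FAM-label, HpaI-digest, resolve fragments by CE. Activity fitted both directions relative to DMSO.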

[17] = molecular target: Nuclear receptor subfamily 1 group I member 2 (Homo sapiens) (UniProt O75469); experiment: ATG_PXR_TRANS: Attagene TRANS-FACTORIAL HepG2 Assay for human Pregnane X Receptor (PXR) (AID 2283008; active = hit-call score of the fitted dose curve at least 0.9, where 1 is the maximum)
Method in brief: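 HepG2 transfected (FuGene 6) with GAL4-UAS reporter units + PXR-Gal4 chimera; dosed 24 h. Total RNA → oligo(dT) RT → PCR → 6-FAM primer extension → HpaI cut → CE. Gain-of-signal vs DMSO.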

[18] = ATG_ISRE_CIS: Attagene CIS-FACTORIAL HepG2 Assay for human Interferon Regulatory Factor 1 (IRF1) binding to an Interferon-Stimulated Response Element (ISRE) (AID 2282948); details: HepG2 ISRE cis-reporter (Attagene), mRNA transcription readout; actives raise or lower the signal
Method in brief: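 Multiplexed mRNA reporter readout in human liver HepG2 cells: cis-element-driven reporters transfected, compound added for 24 h, transcripts amplified, fluorescently labelled and sized by capillary electrophoresis; curve fitting bidirectional against DMSO.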

[19] = ATG_Sox_CIS: Attagene CIS-FACTORIAL HepG2 Assay for human SRY-box transcription factor (SOX) (AID 2282960); details: HepG2 Attagene cis-factorial SOX reporter, mRNA; actives raise or lower the signal
Method in brief: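 After 24 h of chemical treatment, transfected HepG2 reporter cells are lysed for total RNA. Transcript levels come from RT-PCR with labelled primer extension and capillary electrophoresis, analysed bidirectionally versus DMSO.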

[20] = ATG_VDRE_CIS: Attagene CIS-FACTORIAL HepG2 Assay for human Vitamin D Receptor Element (VDRE) (AID 2282968); details: HepG2 VDRE cis-reporter transcription, actives raise or lower the signal
Method in brief: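 Transfected HepG2 reporter cells, chemical treatment 24 h. RNA isolated, cDNA amplified with reporter-specific primers, products analysed by capillary electrophoresis. Endpoint fitted in both directions versus DMSO.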

Measured: AC50

Sequence of Myc proto-oncogene protein (Homo sapiens) (P01106 whole entry, looked up): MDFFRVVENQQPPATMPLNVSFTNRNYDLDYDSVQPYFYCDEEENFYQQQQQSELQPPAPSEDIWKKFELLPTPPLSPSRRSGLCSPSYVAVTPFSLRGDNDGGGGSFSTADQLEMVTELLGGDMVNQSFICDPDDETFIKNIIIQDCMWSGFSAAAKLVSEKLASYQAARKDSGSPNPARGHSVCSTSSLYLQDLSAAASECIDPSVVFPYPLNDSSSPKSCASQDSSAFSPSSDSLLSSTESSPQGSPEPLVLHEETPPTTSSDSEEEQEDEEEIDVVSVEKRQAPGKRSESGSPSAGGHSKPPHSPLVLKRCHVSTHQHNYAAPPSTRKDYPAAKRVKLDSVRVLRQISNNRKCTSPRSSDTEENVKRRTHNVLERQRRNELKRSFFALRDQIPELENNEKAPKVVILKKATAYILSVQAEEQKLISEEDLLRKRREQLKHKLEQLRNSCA
Sequence of Transcription factor E2F1 (Homo sapiens) (Q01094 whole entry, looked up): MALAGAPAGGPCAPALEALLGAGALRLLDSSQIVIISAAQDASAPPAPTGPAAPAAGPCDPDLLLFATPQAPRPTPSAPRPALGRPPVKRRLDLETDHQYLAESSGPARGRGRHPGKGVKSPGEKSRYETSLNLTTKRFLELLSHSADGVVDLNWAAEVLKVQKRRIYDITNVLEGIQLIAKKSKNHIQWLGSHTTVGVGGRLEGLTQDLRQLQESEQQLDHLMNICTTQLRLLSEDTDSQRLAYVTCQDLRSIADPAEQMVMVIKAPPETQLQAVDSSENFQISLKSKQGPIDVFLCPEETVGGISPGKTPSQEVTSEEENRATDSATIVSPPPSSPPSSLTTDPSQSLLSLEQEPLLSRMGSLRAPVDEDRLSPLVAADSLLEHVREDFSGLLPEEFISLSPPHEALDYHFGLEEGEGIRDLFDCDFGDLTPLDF
Sequence of Hepatocyte nuclear factor 3-beta (Homo sapiens) (Q9Y261 whole entry, looked up): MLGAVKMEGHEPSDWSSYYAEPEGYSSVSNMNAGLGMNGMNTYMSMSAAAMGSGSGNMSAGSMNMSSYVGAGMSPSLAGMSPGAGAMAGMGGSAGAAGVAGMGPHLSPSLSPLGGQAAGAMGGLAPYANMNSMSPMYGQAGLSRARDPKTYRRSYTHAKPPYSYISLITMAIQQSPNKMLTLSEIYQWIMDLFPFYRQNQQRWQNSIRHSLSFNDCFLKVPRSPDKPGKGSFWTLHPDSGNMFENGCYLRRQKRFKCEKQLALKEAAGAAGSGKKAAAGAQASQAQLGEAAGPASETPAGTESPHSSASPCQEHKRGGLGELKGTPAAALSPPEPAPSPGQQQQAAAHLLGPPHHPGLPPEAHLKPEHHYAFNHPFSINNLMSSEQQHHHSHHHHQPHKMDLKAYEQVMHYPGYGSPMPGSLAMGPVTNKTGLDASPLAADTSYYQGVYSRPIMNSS
Sequence of Heat shock factor protein 1 (Homo sapiens) (Q00613 whole entry, looked up): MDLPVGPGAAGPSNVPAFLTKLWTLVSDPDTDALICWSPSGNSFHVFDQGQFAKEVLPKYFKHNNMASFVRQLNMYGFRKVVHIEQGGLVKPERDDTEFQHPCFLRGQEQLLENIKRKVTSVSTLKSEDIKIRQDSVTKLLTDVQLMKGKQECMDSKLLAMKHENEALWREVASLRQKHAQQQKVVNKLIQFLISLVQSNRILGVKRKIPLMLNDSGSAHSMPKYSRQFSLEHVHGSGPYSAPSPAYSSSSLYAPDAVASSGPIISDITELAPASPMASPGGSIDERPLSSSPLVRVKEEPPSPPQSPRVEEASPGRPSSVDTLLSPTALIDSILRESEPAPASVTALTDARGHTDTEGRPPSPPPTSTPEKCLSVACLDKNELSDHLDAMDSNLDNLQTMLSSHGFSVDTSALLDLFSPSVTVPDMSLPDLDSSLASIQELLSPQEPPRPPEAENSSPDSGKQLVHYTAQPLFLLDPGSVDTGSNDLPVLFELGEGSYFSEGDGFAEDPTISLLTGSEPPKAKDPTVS
Sequence of Hepatocyte nuclear factor 6 (Homo sapiens) (Q9UBC0 whole entry, looked up): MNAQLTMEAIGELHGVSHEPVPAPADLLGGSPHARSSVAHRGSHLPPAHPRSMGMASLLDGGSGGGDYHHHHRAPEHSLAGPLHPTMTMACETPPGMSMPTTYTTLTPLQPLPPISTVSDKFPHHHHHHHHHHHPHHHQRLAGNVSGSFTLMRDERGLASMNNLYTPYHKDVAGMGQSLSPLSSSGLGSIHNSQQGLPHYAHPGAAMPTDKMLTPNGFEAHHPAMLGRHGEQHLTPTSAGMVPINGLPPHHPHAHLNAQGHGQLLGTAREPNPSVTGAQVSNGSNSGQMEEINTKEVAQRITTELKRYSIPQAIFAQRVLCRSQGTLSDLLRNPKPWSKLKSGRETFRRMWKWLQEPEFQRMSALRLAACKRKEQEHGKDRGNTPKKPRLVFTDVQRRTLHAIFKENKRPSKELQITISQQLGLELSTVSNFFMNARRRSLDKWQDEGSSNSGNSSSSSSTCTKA
Sequence of Hypoxia-inducible factor 1-alpha (Homo sapiens) (Q16665 whole entry, looked up): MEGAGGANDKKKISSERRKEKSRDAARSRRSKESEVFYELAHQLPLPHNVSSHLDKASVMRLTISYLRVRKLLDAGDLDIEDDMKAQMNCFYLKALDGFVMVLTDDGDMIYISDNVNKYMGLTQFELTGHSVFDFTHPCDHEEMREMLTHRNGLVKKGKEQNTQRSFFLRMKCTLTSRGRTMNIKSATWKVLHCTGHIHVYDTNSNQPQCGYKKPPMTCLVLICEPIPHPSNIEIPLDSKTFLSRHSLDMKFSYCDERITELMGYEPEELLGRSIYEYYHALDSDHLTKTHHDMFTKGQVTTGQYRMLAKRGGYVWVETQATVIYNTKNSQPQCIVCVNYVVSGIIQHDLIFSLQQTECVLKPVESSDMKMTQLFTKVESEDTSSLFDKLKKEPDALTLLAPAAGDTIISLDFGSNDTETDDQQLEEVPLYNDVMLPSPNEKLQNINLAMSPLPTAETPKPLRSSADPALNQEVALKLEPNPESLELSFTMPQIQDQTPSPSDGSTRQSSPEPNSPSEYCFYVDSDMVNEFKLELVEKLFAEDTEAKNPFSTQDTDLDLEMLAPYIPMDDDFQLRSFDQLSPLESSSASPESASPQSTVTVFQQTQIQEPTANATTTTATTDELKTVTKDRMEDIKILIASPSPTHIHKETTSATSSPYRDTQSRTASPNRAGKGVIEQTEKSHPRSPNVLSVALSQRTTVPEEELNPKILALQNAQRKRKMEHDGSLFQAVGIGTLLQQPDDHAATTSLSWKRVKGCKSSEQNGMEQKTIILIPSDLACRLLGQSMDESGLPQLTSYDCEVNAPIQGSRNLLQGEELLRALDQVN
Sequence of Nuclear receptor subfamily 1 group I member 2 (Homo sapiens) (O75469 whole entry, looked up, the tested form may be a part): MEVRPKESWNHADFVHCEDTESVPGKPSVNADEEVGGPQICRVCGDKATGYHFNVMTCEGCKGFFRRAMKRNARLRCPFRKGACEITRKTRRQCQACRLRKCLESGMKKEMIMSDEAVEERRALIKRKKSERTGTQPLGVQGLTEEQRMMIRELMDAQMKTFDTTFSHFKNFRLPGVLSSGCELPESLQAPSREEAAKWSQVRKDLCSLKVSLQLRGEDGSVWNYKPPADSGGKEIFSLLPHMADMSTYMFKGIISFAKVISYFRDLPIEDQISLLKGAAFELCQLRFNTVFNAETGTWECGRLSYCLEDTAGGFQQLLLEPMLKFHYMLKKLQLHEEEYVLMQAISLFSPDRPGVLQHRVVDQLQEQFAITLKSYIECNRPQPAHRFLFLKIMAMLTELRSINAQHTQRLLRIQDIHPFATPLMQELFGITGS
Sequence of Cellular tumor antigen p53 (Homo sapiens) (P04637 whole entry, looked up, the tested form may be a part): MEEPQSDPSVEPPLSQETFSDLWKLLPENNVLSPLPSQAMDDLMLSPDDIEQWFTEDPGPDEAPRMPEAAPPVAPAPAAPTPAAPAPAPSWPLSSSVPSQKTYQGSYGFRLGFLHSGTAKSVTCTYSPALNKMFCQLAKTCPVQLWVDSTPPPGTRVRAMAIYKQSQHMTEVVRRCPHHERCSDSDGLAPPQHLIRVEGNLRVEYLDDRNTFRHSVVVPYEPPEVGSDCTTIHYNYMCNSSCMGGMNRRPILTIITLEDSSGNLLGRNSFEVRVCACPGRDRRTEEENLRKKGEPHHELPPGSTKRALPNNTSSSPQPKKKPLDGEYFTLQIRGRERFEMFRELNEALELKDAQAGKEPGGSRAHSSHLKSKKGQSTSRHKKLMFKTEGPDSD

CC/C=C\CC/C=C/C(OCC)OCC
active: [1] 150 µM | [8] 156 µM | [15] 26.2 µM | [16] 187 µM
not listed: [18] | [19] | [20]
inactive: all other assays above

C=CCOCC(CC)(CO)COCC=C
inactive: all assays above

CNC[C@H](O)[C@@H](O)[C@H](O)[C@H](O)CO
not listed: [4] | [6] | [17] | [18]
inactive: all other assays above

CCCCCC1CCCC(=O)O1 (stereo not drawn)
not listed: [4] | [10] | [12]
inactive: all other assays above

COC(=O)CCSCCC(=O)OC
not listed: [12] | [16] | [18] | [20]
inactive: all other assays above

Brc1ccc(Oc2ccc(Br)cc2)cc1
active: [1] 40.4 µM | [11] 100 µM | [15] 66.4 µM | [17] 7.35 µM
not listed: [4] | [10] | [12] | [19]
inactive: all other assays above

Nc1nnc(-c2ccc([N+](=O)[O-])o2)o1
active: [14] 12 µM | [15] 20.8 µM
not listed: [4] | [12] | [17]
inactive: all other assays above

COc1c2occc2cc2ccc(=O)oc12
active: [1] 59.2 µM | [20] 53.7 µM | [17] 14.5 µM
not listed: [6] | [7] | [8] | [10] | [13] | [15]
inactive: all other assays above
